Substitutions are numbered along the chain they refer to.
Legend:
Experiment in all cases: PBM; 200 nM protein, PBS
Conditions in all cases: dsDNA, one strand shown
[1] = target: T1, PAX4 (Homo sapiens, UniProt O43316 9-242, R200K)
T1 sequence: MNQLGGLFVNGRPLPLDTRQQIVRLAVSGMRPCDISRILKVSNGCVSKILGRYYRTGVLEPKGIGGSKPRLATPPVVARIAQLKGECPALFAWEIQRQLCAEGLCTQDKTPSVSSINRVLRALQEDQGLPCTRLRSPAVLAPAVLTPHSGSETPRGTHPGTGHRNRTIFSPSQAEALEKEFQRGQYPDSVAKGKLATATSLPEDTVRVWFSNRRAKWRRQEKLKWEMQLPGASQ

[2] = target: PRRX1 (Homo sapiens, UniProt P54821 80-166, F113S)
[3] = target: T2, PAX4 (Homo sapiens, UniProt O43316 9-242)
T2 sequence: T1 sequence with K192R

[4] = target: T3, PAX4 (Homo sapiens, UniProt O43316 9-242, R200Q)
T3 sequence: T1 sequence with K192Q

[5] = target: SHOX (Homo sapiens, UniProt O15266 103-189, R173C)
[6] = target: T4, PAX4 (Homo sapiens, UniProt O43316 9-242, F177V)
T4 sequence: T1 sequence with F169V, K192R

[7] = target: T5, PAX4 (Homo sapiens, UniProt O43316 9-242, F177Y)
T5 sequence: T1 sequence with F169Y, K192R

[8] = target: HESX1 (Homo sapiens, UniProt Q9UBX0 95-180, R109Q)
[9] = target: ALX3 (Homo sapiens, UniProt O95076 139-225, L168V)
[10] = target: HESX1 (Homo sapiens, UniProt Q9UBX0 95-180, F115L)
[11] = target: T6, PAX4 (Homo sapiens, UniProt O43316 9-242, R227W)
T6 sequence: T1 sequence with K192R, R219W

[12] = target: ALX4 (Homo sapiens, UniProt Q9H161 200-286)
[13] = target: ALX4 (Homo sapiens, UniProt Q9H161 200-286, Q225E)
[14] = target: MSX2 (Homo sapiens, UniProt P35548 130-214, R199I)
[15] = target: MSX2 (Homo sapiens, UniProt P35548 130-214)
[16] = target: VAX1 (Homo sapiens, UniProt Q5SQQ9 86-172)
[17] = target: MSX2 (Homo sapiens, UniProt P35548 130-214, F161Y)
[18] = target: VAX1 (Homo sapiens, UniProt Q5SQQ9 86-172, T142I)
[19] = target: VAX1 (Homo sapiens, UniProt Q5SQQ9 86-172, K157R)
[20] = target: HOXA2 (Homo sapiens, UniProt O43364 129-215, R185T)
[21] = target: HOXA2 (Homo sapiens, UniProt O43364 129-215, R185K)
[22] = target: HOXA2 (Homo sapiens, UniProt O43364 129-215, Y150S)
[23] = target: PRRX1 (Homo sapiens, UniProt P54821 80-166)
[24] = target: HOXA2 (Homo sapiens, UniProt O43364 129-215)
[25] = target: ALX1 (Homo sapiens, UniProt Q15699 118-204, L144V)
[26] = target: PITX2 (Homo sapiens, UniProt Q99697 72-157)
[27] = target: ALX1 (Homo sapiens, UniProt Q15699 118-204, L144R)
[28] = target: ALX1 (Homo sapiens, UniProt Q15699 118-204)
Chain of ALX1 (Homo sapiens, UniProt Q15699 118-204) (Q15699 118-204): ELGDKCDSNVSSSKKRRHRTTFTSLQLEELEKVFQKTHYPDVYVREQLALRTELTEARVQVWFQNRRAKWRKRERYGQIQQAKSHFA

Chain of ALX4 (Homo sapiens, UniProt Q9H161 200-286) (Q9H161 200-286): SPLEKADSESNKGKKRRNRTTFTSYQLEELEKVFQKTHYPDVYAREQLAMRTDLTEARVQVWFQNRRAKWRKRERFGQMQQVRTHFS
Chain of MSX2 (Homo sapiens, UniProt P35548 130-214, F161Y) (P35548 130-214 F161Y): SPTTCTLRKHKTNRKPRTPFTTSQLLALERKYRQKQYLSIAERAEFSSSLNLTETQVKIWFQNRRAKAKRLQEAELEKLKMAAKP
Chain of PRRX1 (Homo sapiens, UniProt P54821 80-166, F113S) (P54821 80-166 F113S): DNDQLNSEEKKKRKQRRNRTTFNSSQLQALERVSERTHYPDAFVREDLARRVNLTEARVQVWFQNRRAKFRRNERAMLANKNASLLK
Chain of ALX4 (Homo sapiens, UniProt Q9H161 200-286, Q225E) (Q9H161 200-286 Q225E): as the sequence (Q9H161 200-286) above, with Q26E counted along it
Chain of MSX2 (Homo sapiens, UniProt P35548 130-214, R199I) (P35548 130-214 R199I): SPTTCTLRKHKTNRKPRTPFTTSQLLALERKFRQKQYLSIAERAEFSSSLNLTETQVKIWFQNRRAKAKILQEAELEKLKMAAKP
Chain of MSX2 (Homo sapiens, UniProt P35548 130-214) (P35548 130-214): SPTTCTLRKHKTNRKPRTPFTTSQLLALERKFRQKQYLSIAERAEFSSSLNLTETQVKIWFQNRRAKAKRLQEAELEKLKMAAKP
Chain of PRRX1 (Homo sapiens, UniProt P54821 80-166) (P54821 80-166): as the sequence (P54821 80-166 F113S) above, with S34F counted along it
Chain of HOXA2 (Homo sapiens, UniProt O43364 129-215, R185T) (O43364 129-215 R185T): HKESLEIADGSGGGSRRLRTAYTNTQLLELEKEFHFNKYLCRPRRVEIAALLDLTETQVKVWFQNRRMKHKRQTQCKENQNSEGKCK
Chain of HOXA2 (Homo sapiens, UniProt O43364 129-215, Y150S) (O43364 129-215 Y150S): as the sequence (O43364 129-215 R185T) above, with Y22S, T57R counted along it
Chain of VAX1 (Homo sapiens, UniProt Q5SQQ9 86-172, K157R) (Q5SQQ9 86-172 K157R): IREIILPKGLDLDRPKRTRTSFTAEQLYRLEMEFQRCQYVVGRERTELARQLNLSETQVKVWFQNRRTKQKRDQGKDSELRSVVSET
Chain of HOXA2 (Homo sapiens, UniProt O43364 129-215, R185K) (O43364 129-215 R185K): as the sequence (O43364 129-215 R185T) above, with T57K counted along it
Chain of HOXA2 (Homo sapiens, UniProt O43364 129-215) (O43364 129-215): as the sequence (O43364 129-215 R185T) above, with T57R counted along it
Chain of VAX1 (Homo sapiens, UniProt Q5SQQ9 86-172, T142I) (Q5SQQ9 86-172 T142I): as the sequence (Q5SQQ9 86-172 K157R) above, with T57I, R72K counted along it
Chain of HESX1 (Homo sapiens, UniProt Q9UBX0 95-180, R109Q) (Q9UBX0 95-180 R109Q): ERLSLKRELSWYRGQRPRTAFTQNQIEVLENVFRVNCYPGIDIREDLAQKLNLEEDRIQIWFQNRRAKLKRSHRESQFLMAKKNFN
Chain of VAX1 (Homo sapiens, UniProt Q5SQQ9 86-172) (Q5SQQ9 86-172): as the sequence (Q5SQQ9 86-172 K157R) above, with R72K counted along it
Chain of ALX1 (Homo sapiens, UniProt Q15699 118-204, L144V) (Q15699 118-204 L144V): as the sequence (Q15699 118-204) above, with L27V counted along it
Chain of HESX1 (Homo sapiens, UniProt Q9UBX0 95-180, F115L) (Q9UBX0 95-180 F115L): as the sequence (Q9UBX0 95-180 R109Q) above, with Q15R, F21L counted along it
Chain of SHOX (O15266 103-189 R173C): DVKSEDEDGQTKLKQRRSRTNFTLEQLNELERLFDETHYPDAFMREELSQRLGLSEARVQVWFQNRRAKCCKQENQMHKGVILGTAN
Chain of ALX3 (O95076 139-225 L168V): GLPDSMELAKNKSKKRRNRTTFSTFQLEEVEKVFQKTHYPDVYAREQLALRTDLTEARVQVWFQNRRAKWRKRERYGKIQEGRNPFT
Chain of ALX1 (Homo sapiens, UniProt Q15699 118-204, L144R) (Q15699 118-204 L144R): as the sequence (Q15699 118-204) above, with L27R counted along it

## AATTAGAA
[1]
  binding signal: 11.6 upbm affinity estimate (log intensity, higher = more binding, comparable within an allelic series)
[2]
  binding signal: 11.1 upbm affinity estimate (log intensity, higher = more binding, comparable within an allelic series)
[3]
  binding signal: 12.1 upbm affinity estimate (log intensity, higher = more binding, comparable within an allelic series)
[4]
  binding signal: 11.9 upbm affinity estimate (log intensity, higher = more binding, comparable within an allelic series)
[5]
  binding signal: 9.39 upbm affinity estimate (log intensity, higher = more binding, comparable within an allelic series)
[6]
  binding signal: 10.5 upbm affinity estimate (log intensity, higher = more binding, comparable within an allelic series)
[7]
  binding signal: 10.9 upbm affinity estimate (log intensity, higher = more binding, comparable within an allelic series)
[8]
  binding signal: 8.83 upbm affinity estimate (log intensity, higher = more binding, comparable within an allelic series)
[9]
  binding signal: 9.7 upbm affinity estimate (log intensity, higher = more binding, comparable within an allelic series)
[10]
  binding signal: 7.75 upbm affinity estimate (log intensity, higher = more binding, comparable within an allelic series)
[11]
  binding signal: 10.9 upbm affinity estimate (log intensity, higher = more binding, comparable within an allelic series)

## CCGTCTAG
[12]
  binding signal: 7.85 upbm affinity estimate (log intensity, higher = more binding, comparable within an allelic series)
[13]
  binding signal: 8.02 upbm affinity estimate (log intensity, higher = more binding, comparable within an allelic series)
[14]
  binding signal: 9.52 upbm affinity estimate (log intensity, higher = more binding, comparable within an allelic series)
[15]
  binding signal: 9.39 upbm affinity estimate (log intensity, higher = more binding, comparable within an allelic series)
[16]
  binding signal: 6.91 upbm affinity estimate (log intensity, higher = more binding, comparable within an allelic series)
[17]
  binding signal: 9.55 upbm affinity estimate (log intensity, higher = more binding, comparable within an allelic series)
[18]
  binding signal: 7.09 upbm affinity estimate (log intensity, higher = more binding, comparable within an allelic series)
[19]
  binding signal: 7.03 upbm affinity estimate (log intensity, higher = more binding, comparable within an allelic series)

## GCTGCAGC
[1]
  binding signal: 9.33 upbm affinity estimate (log intensity, higher = more binding, comparable within an allelic series)
[2]
  binding signal: 9.31 upbm affinity estimate (log intensity, higher = more binding, comparable within an allelic series)
[3]
  binding signal: 9.16 upbm affinity estimate (log intensity, higher = more binding, comparable within an allelic series)
[20]
  binding signal: 7.32 upbm affinity estimate (log intensity, higher = more binding, comparable within an allelic series)
[14]
  binding signal: 9.55 upbm affinity estimate (log intensity, higher = more binding, comparable within an allelic series)
[4]
  binding signal: 9.38 upbm affinity estimate (log intensity, higher = more binding, comparable within an allelic series)
[21]
  binding signal: 10.3 upbm affinity estimate (log intensity, higher = more binding, comparable within an allelic series)
[6]
  binding signal: 9.33 upbm affinity estimate (log intensity, higher = more binding, comparable within an allelic series)
[15]
  binding signal: 9.49 upbm affinity estimate (log intensity, higher = more binding, comparable within an allelic series)
[7]
  binding signal: 9.42 upbm affinity estimate (log intensity, higher = more binding, comparable within an allelic series)
[17]
  binding signal: 9.48 upbm affinity estimate (log intensity, higher = more binding, comparable within an allelic series)
[11]
  binding signal: 9.46 upbm affinity estimate (log intensity, higher = more binding, comparable within an allelic series)
[22]
  binding signal: 10.6 upbm affinity estimate (log intensity, higher = more binding, comparable within an allelic series)
[23]
  binding signal: 9.11 upbm affinity estimate (log intensity, higher = more binding, comparable within an allelic series)
[24]
  binding signal: 6.95 upbm affinity estimate (log intensity, higher = more binding, comparable within an allelic series)

## GAGGACTC
[12]
  binding signal: 8.06 upbm affinity estimate (log intensity, higher = more binding, comparable within an allelic series)
[13]
  binding signal: 8.19 upbm affinity estimate (log intensity, higher = more binding, comparable within an allelic series)
[25]
  binding signal: 6.41 upbm affinity estimate (log intensity, higher = more binding, comparable within an allelic series)
[26]
  binding signal: 7.89 upbm affinity estimate (log intensity, higher = more binding, comparable within an allelic series)
[27]
  binding signal: 6.53 upbm affinity estimate (log intensity, higher = more binding, comparable within an allelic series)
[28]
  binding signal: 6.39 upbm affinity estimate (log intensity, higher = more binding, comparable within an allelic series)

Reference: publication PMC11006913
